# S2 tox: cell viability loss in ATXN counter-screen | S2 cells (HEK-293 line with an ATXN2-luciferase reporter) viability, CellTiter-Fluor protease fluorescence, 24 h | Potency, µM (top dose mostly 56.7 µM), usual class: cytotoxic | hit rate 0.49% among 400,000 | AID 651635; also: nearly all actives have a fitted effect of over 40% in size
# HT1080 IDH1KD tx: toxicity to HT-1080 IDH1 knockdown cells (counter line). HT-1080 IDH1 knockdown viability, ATP luminescence, 48 h. AID 686971. hit rate 2% among 360,000. Potency, µM (series often up to 46.1 µM), for the others: top-dose activity, negative = toxicity, usual class: cytotoxic;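 also: 0% = DMSO wells and -100% = cell-free medium wells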
#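 CellTiter-Glo luminescence after 48 h compound exposure at 37 degrees C of IDH1-knockdown HT-1080 cells in 5% FBS RPMI. %Activity scaled between DMSO wells and cell-free media wells, with curves fitted and assigned curve classes.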
# KB-3-1 cytotox: kills parental KB-3-1 adenocarcinoma cells; KB-3-1 viability, CellTiter-Glo ATP luminescence, 72 h; hit rate 1.4% among 400,000; Potency, µM (top dose mostly 46.1 µM), most hits filed as cytotoxic; AID 1347075; also: % is scaled to controls: 0 for no effect and ±100 for the full control effect; nearly all actives have a fitted effect of over 60% in size
#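 Cytotoxicity in the drug-sensitive parental line KB-3-1 was scored as loss of CellTiter-Glo luminescence following 72 h incubation with compound. Values come from curve fitting of normalized concentration-response data.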
# KB-V1 cytotox: KB-V1 MDR subline cytotoxicity | hit rate 3.4% among 400,000 | KB-V1 MDR cells viability, CellTiter-Glo, 72 h | Potency, µM (doses to about 46.1 µM), most hits filed as cytotoxic; also: % is scaled to controls: 0 for no effect and ±100 for the full control effect; nearly all actives have a fitted effect of over 60% in size
#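 Cells of the MDR subline KB-V1 are plated, dosed with compound at multiple concentrations, and incubated 72 h at 37 degrees C; CellTiter-Glo is then added and luminescence read after 10 min.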
# ATXN2 expr inh: reduces ATXN2 reporter expression in HEK-293 cells | HEK-293 ATXN2-luciferase reporter, luminescence, 24 h | Potency, µM (doses to about 57 µM), inactives show top-dose activity change, negative = inhibition, actives largely listed as inhibitors | hit rate 0.72% among 360,000 | AID 1745845; also: % is scaled to controls: 0 for no effect and ±100 for the full control effect; nearly all actives have a fitted effect of over 55% in size
#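 qHTS (up to 57 uM final) was run with 24 h compound exposure of reporter cells at 37 °C. Each well was multiplexed: SteadyGlo luminescence measured ATXN2-luciferase expression after a fluorogenic Gly-Phe-AFC viability readout (25 uM final).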
# HT1080NT lethal: kills 2HG-producing HT-1080-NT fibrosarcoma cells | hit rate 1.6% among 360,000 | HT-1080-NT fibrosarcoma viability, CellTiter-Glo ATP luminescence, 48 h | Potency, µM (top dose mostly 46.1 µM), for the others: top-dose activity, negative = less viability, usual class: cytotoxic | AID 686970;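 also: NT is the 2HG producing partner of a matched IDH1 knockdown line; 0% = DMSO-treated cells and -100% = media-only wells without cells; nearly all actives have a fitted effect of over 55% in size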
#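 Compounds were tested in concentration-response format on HT-1080-NT cells for 48 hours at 37 degrees C. Cell viability came from CellTiter-Glo luminescence; curves were classified by r2, response magnitude and activity.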
# * marks the source's active call; other numbers are inactive results; i = inactive; ? = inconclusive; nt = no result shown; [ ] = remark or other dose. Rows were chosen to be rich in hits. Some 6.2% of all compounds tested hit in one or more screens of this group. Calls follow the shape of the dose curve; as a rule, active = well fitted curve in the direction sought with a large enough effect; inconclusive = small, poorly fitted or top-dose-only effect, or another doubt; inactive = no such curve, though single readings can be large; an effect the other way counts as inactive or inconclusive. Potency is read from the fitted curve at half-maximal effect.
SMILES,S2 tox,HT1080 IDH1KD tx,KB-3-1 cytotox,KB-V1 cytotox,ATXN2 expr inh,HT1080NT lethal
COc1ccc(CC(=O)Nc2cccc3ccccc23)cc1OC,i,-7.8%,i,i,?,0.1%
COc1ccc([C@H]2CC(=O)C=C(c3ccc(CNC(=O)OC(C)(C)C)cc3)C2)cc1,?,?,?,?,?,-25.6%
Cc1ccc(C)c(N2CCN(CCCNC(=O)Cn3cc4c(n3)CCCCC4)CC2)c1,?,-26.4%,?,20.6µM*,?,?
CCCCNc1oc(-c2cccs2)nc1S(=O)(=O)c1ccccc1,i,?,?,14.6µM*,17.3%,5.1%
CCOC(=O)c1ccc(-n2ccnc2)c(NC(=O)c2ccc(Cl)cc2)c1,i,0.8%,i,14.6µM*,-4.0%,2.5%
COc1ccc(C(=O)N2CCC3(CC2)c2ccccc2[C@@H](NC(=O)c2ccccn2)[C@@H]3OC)c(O)c1,i,nt,nt,nt,nt,nt
O=C(CCCN1C(=O)S/C(=C\C=C\c2ccccc2)C1=O)Nc1ccc(O)cc1,?,20.6µM*,i,i,5.1%,?
COCCN1CSC(=S)N(Cc2ccco2)C1,i,4.7%,i,i,0.8%,17.0%
CCN(C(=O)C1CCN(S(=O)(=O)c2ccc3c(c2)CCCN3C(C)=O)CC1)c1cccc(C)c1,i,nt,i,i,-16.9%,nt
COc1cc(CC(=O)OCC(=O)c2ccc3c(c2)OCCO3)cc(OC)c1OC,?,1.46µM*,1.03µM*,0.731µM*,6.1%,1.64µM*
COc1ccc(CCc2nnc(CCC(=O)N(C)Cc3ccnc4ccccc34)o2)cc1,?,20.6µM*,i,i,-5.7%,?
Cc1ccccc1C(=O)N1CCN(c2ccc(NC(=S)NC(=O)c3ccco3)cc2)CC1,14.1µM*,?,?,i,nt,?
O=C1c2ccccc2NC(c2ccc(-c3ccccc3F)o2)N1O (stereo not drawn),?,nt,?,i,?,nt
COc1cccc(-c2nnc(SCC(=O)N(C(C)C)C(C)C)o2)c1,i,-1.3%,i,18.4µM*,30.3%,-0.3%
CCOC(=O)c1cnc(-n2cc(C)cn2)nc1NCc1ccc2c(c1)OCO2,i,23.4%,i,4.11µM*,-4.6%,2.7%
O=C(CSc1nc(-c2ccco2)cc(C(F)(F)F)n1)Nc1ccc2c(c1)CCC2,i,?,i,?,9.4%,-28.3%
COc1cc(C=CC(=O)N2CCN(CC(=O)N3CCCC3)CC2)cc(OC)c1OC,i,12.1%,i,i,nt,-2.3%
Cc1cccc2c1-c1sc(C(=O)NCCCN3CCCC(C)C3)cc1CO2 (stereo not drawn),?,20.6µM*,i,i,35.5µM*,20.6µM*
CCO[C@H](Cc1ccc(OCCc2ccc(OS(C)(=O)=O)cc2)cc1)C(=O)O,i,nt,nt,nt,15.9%,nt
CCc1ccc(C(=O)NNc2ccc(Cl)cc2)cc1,i,6.51µM*,?,i,nt,?
OC1(c2ccccc2)CCNCC1,i,nt,nt,nt,-7.0%,nt
COc1ccc(CCNC(=O)C2CCC(=O)N(C3CCCCCC3)C2)cc1 (stereo not drawn),i,12.2%,i,i,5.9%,-0.1%
O=C1C(=O)c2c(C(=O)c3ccccc3)coc2-c2ccccc21,nt,?,?,20.6µM*,?,-0.4%
COc1cccc(Nc2nc(C(N)COCc3ccccc3)cs2)n1 (stereo not drawn),i,?,i,i,-21.8%,18.4µM*
Cc1cc(NC(=O)CSc2nc(-c3ccco3)cc(C(F)(F)F)n2)n(-c2ccccc2)n1,i,?,5.8µM*,4.11µM*,?,?
SMILES,S2 tox,HT1080 IDH1KD tx,KB-3-1 cytotox,KB-V1 cytotox,ATXN2 expr inh,HT1080NT lethal
CCC(C)(C)c1ccc(CC(C)CN2C[C@@H](C)O[C@@H](C)C2)cc1 (stereo partly drawn),i,nt,nt,nt,?,nt
CC[N+](CC)(CC)c1ccc(/C=C/c2ccnc3ccccc23)cc1,nt,nt,0.581µM*,?,nt,nt
N#Cc1c(-c2ccccc2)c(-c2ccccc2)nn(CC(=O)NNC(=O)Nc2ccccc2)c1=O,i,3.26µM*,5.8µM*,i,-2.6%,2.31µM*
CCOC(=O)N1CCN(C(=O)c2sc3nc(-c4ccc(F)cc4)cn3c2C)CC1,i,7.2%,i,7.31µM*,-1.6%,5.2%
COc1ccc(CNc2nc3ccccc3n2Cc2ccc(C)cc2)cc1OC,i,8.7%,i,3.26µM*,-15.9%,-1.0%
COc1ccc(-c2nnc(SCC(=O)Nc3cccc(Cl)c3)o2)cc1,i,-29.6%,?,16.4µM*,54.0%,?
Cc1cc(/C=C(\C#N)c2nc3ccccc3[nH]2)c(C)n1C,?,-0.2%,?,5.17µM*,9.8%,6.8%
Cc1cc(/C=C(/C#N)c2nc3ccccc3[nH]2)c(C)n1-c1cccc([N+](=O)[O-])c1,i,-11.0%,?,?,-0.2%,-12.9%
COc1ccc(-c2nc(NC(=O)c3n[nH]c(=O)c4ccccc34)sc2C)cc1,i,-9.8%,?,8.2µM*,0.1%,-3.2%
O=C(c1ccccc1)[C@@H]1[C@@H]2C(=O)N(c3ccc(F)cc3)C(=O)[C@@H]2C2CCCN21 (stereo partly drawn),?,23.1µM*,?,i,nt,?
COc1ccccc1NC(=O)N1CCC(CN2CCc3ccccc3C2)CC1,i,nt,i,i,1.4%,nt
NS(=O)(=O)c1ccc(S(=O)(=O)N2CCN(c3nc(-c4ccccc4)nc4ccccc34)CC2)cc1,nt,-22.6%,nt,nt,nt,-16.2%
COc1ccc(COc2ccccc2C(=O)NCc2ccccc2)cc1F,?,-15.6%,i,14.6µM*,?,-1.8%
COc1cc(NC(=O)c2sc3nc(C)nc(N4CCOCC4)c3c2C)cc(OC)c1OC,i,-23.8%,i,23.1µM*,-0.9%,-12.3%
CSc1ccccc1C(=O)Nc1nc2ccccc2[nH]1,i,22.9%,i,i,51.8%,1.6%
COc1cc(OC)nc(-n2ncc(Br)c(Br)c2=O)n1,nt,1.64µM*,6.51µM*,?,?,1.64µM*
Cn1cc(CN2CCC(C(=O)NC(c3ccc(F)cc3)c3ccc4ccccc4n3)CC2)c2ccccc21 (stereo not drawn),28.2µM*,16.4µM*,?,?,28.2µM*,23.1µM*
Clc1ccccc1CN(Cc1ccccc1)C(c1cccs1)c1nnnn1C1CCCC1 (stereo not drawn),i,-14.8%,?,?,-22.6%,-0.8%
O=C(Cn1nc(-c2ccc(Cl)cc2)c2ccccc2c1=O)Nc1cccc(Br)c1,i,nt,i,i,10.6%,nt
COc1ccc(C(=O)CC(=O)c2ccc(C(C)(C)C)cc2)cc1,i,-17.4%,i,?,?,1.1%
COc1ccc(-c2cc(=O)c3c(OC)c(OC)c(OC)c(OC)c3o2)cc1OC,i,-21.6%,i,?,-3.0%,-8.5%
